Laboratory results: publication PMC7862700, “An all-to-all approach to the identification of sequence-specific readers for epigenetic DNA modifications on cytosine”

Assays:
Assay in all cases: DAPPL (digital affinity profiling via proximity ligation, sequencing); 10 mM Tris-HCl pH 7.5, 50 mM NaCl, 1 mM DTT, 4% glycerol, room temperature, 30 min; GST-TFs on glutathione beads, 16-mer random dsDNA library, 0.1% formaldehyde crosslink after washing; high values mean tight binding
[1] = biological target: T1, FLI1 (Homo sapiens, UniProt Q01543 1-452); details: protein: recombinant; tags: N-terminal GST; dsDNA, one strand shown
T1 sequence: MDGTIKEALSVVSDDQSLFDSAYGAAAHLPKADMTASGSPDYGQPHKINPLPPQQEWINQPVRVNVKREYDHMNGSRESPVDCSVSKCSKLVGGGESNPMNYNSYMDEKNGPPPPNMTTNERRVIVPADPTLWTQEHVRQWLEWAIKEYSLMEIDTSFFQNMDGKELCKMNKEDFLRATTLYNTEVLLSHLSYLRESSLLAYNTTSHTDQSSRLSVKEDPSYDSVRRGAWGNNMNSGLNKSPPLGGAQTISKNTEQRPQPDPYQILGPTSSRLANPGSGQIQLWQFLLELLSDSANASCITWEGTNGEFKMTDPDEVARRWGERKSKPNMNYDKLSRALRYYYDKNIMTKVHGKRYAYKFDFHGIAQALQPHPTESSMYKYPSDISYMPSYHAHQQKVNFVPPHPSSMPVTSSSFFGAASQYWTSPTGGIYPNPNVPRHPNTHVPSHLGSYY
How it was run: (§1)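 Pools of DNA-barcoded human transcription factors, expressed in yeast as GST fusions on glutathione beads and combined with a tag-only sample, were incubated with 200 nmole of a 16-mer random double-stranded DNA library. Incubation took 30 min at room temperature in Tris/NaCl/DTT/glycerol buffer and was followed by washing, 0.1% formaldehyde crosslinking, proximity ligation (BsaI/T4 ligase, 1 h, 37 °C), PCR amplification and sequencing on an Illumina NextSeq500. Binding signal is the ratio of a hexamer's read frequency for a factor to its frequency for the tag-only sample.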

[2] = biological target: T2, ELK1 (Homo sapiens, UniProt P19419 1-428); details: protein: recombinant; tags: N-terminal GST; dsDNA, one strand shown
T2 sequence: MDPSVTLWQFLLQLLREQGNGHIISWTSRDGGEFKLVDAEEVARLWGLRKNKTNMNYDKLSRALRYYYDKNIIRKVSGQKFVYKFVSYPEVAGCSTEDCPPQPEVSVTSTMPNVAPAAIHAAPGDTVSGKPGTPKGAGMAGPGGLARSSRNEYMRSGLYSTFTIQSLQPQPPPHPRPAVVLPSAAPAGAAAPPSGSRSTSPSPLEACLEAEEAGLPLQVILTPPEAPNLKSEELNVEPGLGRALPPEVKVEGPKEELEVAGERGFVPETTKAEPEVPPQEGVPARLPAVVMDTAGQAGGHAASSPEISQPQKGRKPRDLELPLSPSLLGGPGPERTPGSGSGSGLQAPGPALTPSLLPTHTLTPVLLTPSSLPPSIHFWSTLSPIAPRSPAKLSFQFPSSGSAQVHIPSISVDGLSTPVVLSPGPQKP
How it was run: as §1

[3] = biological target: T3, GABPA (Homo sapiens, UniProt Q06546 1-454); details: protein: recombinant; tags: N-terminal GST; dsDNA, one strand shown
T3 sequence: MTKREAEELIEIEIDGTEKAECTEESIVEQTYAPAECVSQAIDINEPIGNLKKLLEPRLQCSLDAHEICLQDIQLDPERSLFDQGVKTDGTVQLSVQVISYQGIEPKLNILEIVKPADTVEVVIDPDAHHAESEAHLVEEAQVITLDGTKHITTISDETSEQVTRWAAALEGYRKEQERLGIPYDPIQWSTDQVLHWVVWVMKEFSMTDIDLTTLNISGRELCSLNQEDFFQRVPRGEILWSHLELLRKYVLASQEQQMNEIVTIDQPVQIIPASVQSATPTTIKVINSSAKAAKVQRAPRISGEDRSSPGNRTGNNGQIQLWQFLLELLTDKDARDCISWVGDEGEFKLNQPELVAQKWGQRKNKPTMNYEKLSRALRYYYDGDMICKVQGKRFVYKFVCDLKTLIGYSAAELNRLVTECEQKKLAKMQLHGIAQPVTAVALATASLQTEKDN
How it was run: as §1

[4] = biological target: T4, ERG (Homo sapiens, UniProt P11308 1-479); details: protein: recombinant; tags: N-terminal GST; dsDNA, one strand shown
T4 sequence: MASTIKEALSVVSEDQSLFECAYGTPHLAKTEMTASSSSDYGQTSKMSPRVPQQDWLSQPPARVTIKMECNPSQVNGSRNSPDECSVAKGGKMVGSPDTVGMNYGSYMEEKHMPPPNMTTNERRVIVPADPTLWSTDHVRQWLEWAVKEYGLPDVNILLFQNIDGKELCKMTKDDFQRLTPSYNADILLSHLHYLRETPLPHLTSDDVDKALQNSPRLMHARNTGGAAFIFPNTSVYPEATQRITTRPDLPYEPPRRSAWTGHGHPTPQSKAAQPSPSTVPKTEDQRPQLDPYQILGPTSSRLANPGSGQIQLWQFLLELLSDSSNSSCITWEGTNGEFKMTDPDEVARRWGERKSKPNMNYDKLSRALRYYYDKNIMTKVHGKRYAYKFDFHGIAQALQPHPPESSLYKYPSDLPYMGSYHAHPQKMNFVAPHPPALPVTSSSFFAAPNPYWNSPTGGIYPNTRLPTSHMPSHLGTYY
How it was run: as §1

[5] = biological target: ELF1 (Homo sapiens, UniProt P32519 1-619); details: protein: recombinant; tags: N-terminal GST; dsDNA, one strand shown
How it was run: as §1

[6] = biological target: T5, EHF (Homo sapiens, UniProt Q9NZC4 1-300); details: protein: recombinant; tags: N-terminal GST; dsDNA, one strand shown
T5 sequence: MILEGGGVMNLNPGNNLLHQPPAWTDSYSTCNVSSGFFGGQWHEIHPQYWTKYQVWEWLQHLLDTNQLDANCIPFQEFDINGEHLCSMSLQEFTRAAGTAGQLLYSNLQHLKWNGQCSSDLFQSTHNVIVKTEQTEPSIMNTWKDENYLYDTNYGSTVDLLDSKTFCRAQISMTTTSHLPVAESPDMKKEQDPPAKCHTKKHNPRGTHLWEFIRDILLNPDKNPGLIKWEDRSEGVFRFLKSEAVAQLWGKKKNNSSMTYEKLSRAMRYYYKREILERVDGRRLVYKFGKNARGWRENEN
How it was run: as §1

[7] = biological target: SPI1 (Homo sapiens, UniProt P17947 1-270); details: protein: recombinant; tags: N-terminal GST; dsDNA, one strand shown
How it was run: as §1

[8] = biological target: SPIB (Homo sapiens, UniProt Q01892 1-262); details: protein: recombinant; tags: N-terminal GST; dsDNA, one strand shown
How it was run: as §1

[9] = biological target: T6, ELK3 (Homo sapiens, UniProt P41970 1-407); details: protein: recombinant; tags: N-terminal GST; dsDNA, one strand shown
T6 sequence: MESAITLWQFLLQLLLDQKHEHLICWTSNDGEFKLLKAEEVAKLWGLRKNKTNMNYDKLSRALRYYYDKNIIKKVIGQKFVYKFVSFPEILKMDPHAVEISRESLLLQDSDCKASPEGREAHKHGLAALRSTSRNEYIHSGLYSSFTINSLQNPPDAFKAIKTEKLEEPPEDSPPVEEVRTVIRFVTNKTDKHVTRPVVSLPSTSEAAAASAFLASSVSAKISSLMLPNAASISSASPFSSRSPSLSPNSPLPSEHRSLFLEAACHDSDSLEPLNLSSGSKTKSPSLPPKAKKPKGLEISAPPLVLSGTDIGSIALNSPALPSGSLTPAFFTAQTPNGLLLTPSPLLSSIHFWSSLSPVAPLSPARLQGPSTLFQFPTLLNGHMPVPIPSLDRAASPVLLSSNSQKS
How it was run: as §1

[10] = biological target: T7, FEV (Homo sapiens, UniProt Q99581 1-238); details: protein: recombinant; tags: N-terminal GST; dsDNA, one strand shown
T7 sequence: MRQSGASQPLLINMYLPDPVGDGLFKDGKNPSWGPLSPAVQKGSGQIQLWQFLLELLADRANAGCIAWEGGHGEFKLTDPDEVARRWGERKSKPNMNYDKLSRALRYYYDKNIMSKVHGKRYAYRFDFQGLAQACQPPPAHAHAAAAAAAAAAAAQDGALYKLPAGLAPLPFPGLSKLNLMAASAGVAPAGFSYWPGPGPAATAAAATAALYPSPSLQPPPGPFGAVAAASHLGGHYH
How it was run: as §1

[11] = biological target: ETV5 (Homo sapiens, UniProt P41161 1-510); details: protein: recombinant; tags: N-terminal GST; dsDNA, one strand shown
How it was run: as §1

[12] = biological target: HSF1 (Homo sapiens, UniProt Q00613 1-529); details: protein: recombinant; tags: N-terminal GST; chain copies: 3; dsDNA, one strand shown
How it was run: as §1

[13] = biological target: T8, SPIC (Homo sapiens, UniProt Q8N5J4 1-248); details: protein: recombinant; tags: N-terminal GST; dsDNA, one strand shown
T8 sequence: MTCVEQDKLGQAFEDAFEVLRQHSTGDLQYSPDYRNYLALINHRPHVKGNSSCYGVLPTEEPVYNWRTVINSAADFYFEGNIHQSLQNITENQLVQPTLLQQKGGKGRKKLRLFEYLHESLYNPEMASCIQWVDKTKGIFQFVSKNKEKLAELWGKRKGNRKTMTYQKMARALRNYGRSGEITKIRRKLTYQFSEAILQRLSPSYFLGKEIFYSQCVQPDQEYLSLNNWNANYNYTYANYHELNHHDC
How it was run: as §1

[14] = biological target: ELF4 (Homo sapiens, UniProt Q99607 1-663); details: protein: recombinant; tags: N-terminal GST; dsDNA, one strand shown
How it was run: as §1

[15] = biological target: T9, ELK4 (Homo sapiens, UniProt P28324-2 1-405); details: protein: recombinant; tags: N-terminal GST; dsDNA, one strand shown
T9 sequence: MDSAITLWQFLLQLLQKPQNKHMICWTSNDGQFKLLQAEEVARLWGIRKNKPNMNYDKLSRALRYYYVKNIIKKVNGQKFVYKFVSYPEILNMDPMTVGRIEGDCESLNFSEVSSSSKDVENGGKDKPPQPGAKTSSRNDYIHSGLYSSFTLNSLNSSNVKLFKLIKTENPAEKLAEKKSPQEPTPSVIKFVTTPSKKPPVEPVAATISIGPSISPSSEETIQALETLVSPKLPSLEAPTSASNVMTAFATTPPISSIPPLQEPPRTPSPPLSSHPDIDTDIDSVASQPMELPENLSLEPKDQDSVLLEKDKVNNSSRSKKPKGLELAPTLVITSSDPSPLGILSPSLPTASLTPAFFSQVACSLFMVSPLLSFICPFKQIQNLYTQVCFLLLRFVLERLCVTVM
How it was run: as §1

[16] = biological target: T10, ETV2 (Homo sapiens, UniProt O00321 1-342); details: protein: recombinant; tags: N-terminal GST; dsDNA, one strand shown
T10 sequence: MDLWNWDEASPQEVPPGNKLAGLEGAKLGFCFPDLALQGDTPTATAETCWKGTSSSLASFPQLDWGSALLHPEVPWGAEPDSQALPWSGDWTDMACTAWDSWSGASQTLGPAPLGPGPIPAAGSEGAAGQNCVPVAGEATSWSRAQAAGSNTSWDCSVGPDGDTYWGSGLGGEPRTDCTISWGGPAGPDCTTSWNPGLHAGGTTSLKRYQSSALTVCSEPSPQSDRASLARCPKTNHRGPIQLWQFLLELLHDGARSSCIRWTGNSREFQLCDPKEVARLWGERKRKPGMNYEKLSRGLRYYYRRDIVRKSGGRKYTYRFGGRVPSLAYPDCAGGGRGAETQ
How it was run: as §1

[17] = biological target: T11, ELF3 (Homo sapiens, UniProt P78545 1-371); details: protein: recombinant; tags: N-terminal GST; dsDNA, one strand shown
T11 sequence: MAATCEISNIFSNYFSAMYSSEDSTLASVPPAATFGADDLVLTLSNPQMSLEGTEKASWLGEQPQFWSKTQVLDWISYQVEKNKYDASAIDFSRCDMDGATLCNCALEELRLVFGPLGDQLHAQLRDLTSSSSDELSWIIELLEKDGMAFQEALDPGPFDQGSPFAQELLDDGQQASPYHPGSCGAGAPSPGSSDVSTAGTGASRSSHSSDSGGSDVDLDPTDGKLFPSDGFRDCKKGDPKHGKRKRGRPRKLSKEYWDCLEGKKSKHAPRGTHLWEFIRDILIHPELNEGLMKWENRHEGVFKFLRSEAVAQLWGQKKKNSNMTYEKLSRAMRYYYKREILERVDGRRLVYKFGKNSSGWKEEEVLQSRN
How it was run: as §1

[18] = biological target: CRX (Homo sapiens, UniProt O43186 1-299); details: protein: recombinant; tags: N-terminal GST; dsDNA, one strand shown
How it was run: as §1

[19] = biological target: ETV1 (Homo sapiens, UniProt P50549 1-477); details: protein: recombinant; tags: N-terminal GST; dsDNA, one strand shown
How it was run: as §1

Chain of ELF1 (P32519 whole entry): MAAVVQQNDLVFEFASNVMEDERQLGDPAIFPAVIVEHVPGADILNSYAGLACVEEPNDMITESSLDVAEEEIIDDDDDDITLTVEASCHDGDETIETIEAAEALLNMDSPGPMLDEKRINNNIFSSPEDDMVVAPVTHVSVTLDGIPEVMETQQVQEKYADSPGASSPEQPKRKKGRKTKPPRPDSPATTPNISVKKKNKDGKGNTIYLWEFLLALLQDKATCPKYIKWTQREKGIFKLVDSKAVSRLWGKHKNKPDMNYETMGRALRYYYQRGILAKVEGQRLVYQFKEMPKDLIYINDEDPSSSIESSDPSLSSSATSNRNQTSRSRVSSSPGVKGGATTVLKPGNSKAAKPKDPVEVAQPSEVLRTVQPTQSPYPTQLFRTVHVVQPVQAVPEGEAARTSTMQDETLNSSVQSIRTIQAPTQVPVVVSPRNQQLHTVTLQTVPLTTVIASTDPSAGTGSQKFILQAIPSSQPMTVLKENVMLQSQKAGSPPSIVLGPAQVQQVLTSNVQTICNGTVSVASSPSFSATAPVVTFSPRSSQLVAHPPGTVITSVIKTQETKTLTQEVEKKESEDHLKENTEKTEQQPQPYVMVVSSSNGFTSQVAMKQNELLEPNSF
Chain of ETV1 (P50549 whole entry): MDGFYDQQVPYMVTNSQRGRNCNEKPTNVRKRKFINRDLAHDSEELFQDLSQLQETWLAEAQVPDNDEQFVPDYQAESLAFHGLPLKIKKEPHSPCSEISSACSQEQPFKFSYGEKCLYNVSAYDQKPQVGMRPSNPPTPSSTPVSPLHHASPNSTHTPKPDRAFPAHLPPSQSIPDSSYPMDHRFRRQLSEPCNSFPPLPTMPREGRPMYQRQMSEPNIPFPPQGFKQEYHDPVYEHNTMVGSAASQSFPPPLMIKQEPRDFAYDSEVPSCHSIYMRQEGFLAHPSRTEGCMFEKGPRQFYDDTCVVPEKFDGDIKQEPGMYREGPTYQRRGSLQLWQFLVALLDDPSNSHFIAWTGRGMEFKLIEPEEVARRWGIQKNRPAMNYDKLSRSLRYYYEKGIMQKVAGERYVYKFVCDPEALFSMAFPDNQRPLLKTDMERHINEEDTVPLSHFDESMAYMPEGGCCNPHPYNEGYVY
Chain of SPIB (Q01892 whole entry): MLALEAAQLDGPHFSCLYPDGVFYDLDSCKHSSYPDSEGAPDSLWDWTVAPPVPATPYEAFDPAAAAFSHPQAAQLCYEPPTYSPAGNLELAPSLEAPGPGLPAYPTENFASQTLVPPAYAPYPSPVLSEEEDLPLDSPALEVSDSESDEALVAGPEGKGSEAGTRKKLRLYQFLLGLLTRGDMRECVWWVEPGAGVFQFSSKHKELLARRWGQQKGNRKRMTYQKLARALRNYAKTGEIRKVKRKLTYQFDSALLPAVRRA
Chain of HSF1 (Q00613 whole entry): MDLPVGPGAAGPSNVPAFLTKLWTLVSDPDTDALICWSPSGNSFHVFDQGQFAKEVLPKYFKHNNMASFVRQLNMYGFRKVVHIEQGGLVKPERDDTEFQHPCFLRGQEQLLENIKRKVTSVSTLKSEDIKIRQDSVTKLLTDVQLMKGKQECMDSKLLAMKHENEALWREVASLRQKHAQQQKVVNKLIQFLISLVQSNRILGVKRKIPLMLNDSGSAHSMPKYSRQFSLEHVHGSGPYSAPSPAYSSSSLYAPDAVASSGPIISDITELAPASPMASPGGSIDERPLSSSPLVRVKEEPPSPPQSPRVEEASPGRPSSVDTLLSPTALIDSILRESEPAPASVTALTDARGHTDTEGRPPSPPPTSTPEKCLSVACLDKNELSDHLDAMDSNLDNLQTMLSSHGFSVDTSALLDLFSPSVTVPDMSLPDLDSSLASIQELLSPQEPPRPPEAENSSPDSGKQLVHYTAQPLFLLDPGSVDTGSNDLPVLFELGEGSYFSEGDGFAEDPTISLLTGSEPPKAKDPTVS
Chain of ETV5 (P41161 whole entry): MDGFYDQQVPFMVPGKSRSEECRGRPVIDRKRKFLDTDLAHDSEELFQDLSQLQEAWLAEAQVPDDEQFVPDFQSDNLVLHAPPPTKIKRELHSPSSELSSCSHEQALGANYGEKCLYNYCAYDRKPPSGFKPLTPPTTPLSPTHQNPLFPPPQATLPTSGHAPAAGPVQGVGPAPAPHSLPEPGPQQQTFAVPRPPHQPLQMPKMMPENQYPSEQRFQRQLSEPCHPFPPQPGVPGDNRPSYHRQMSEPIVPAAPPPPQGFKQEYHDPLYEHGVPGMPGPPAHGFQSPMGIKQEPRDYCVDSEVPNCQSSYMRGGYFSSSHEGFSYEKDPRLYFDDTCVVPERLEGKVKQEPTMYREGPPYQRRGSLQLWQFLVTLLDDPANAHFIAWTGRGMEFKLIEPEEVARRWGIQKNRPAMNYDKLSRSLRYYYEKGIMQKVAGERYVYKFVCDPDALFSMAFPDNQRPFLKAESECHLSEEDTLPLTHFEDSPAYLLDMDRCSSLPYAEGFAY
Chain of CRX (O43186 whole entry): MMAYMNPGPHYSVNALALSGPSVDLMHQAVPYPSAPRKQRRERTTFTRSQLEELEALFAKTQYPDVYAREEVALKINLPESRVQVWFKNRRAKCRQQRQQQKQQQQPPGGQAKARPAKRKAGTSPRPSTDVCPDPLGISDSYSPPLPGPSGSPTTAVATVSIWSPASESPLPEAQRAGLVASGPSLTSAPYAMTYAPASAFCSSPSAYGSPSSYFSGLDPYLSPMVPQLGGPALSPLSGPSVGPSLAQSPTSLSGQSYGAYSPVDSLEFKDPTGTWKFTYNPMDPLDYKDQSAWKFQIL
Chain of ELF4 (Q99607 whole entry): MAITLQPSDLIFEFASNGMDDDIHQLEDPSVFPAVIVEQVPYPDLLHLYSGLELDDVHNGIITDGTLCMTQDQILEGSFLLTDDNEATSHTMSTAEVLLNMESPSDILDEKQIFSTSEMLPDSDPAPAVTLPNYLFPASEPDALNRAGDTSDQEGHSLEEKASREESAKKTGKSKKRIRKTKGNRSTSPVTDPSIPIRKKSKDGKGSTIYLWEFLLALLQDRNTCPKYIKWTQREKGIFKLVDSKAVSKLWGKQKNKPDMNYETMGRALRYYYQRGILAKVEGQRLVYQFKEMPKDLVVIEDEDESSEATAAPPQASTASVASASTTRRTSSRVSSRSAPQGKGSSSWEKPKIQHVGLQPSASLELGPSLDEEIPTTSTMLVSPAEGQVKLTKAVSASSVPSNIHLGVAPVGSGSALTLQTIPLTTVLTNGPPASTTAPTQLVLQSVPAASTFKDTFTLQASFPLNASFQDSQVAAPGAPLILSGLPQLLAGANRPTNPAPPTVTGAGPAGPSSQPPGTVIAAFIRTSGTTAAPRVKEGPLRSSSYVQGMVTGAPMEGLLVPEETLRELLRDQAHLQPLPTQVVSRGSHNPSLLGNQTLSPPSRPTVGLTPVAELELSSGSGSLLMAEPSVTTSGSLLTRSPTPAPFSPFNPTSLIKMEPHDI

Which results are given for ACGCTT?
binding signal [1]: 1.4 fold enrichment (6-mer frequency, TF over GST control); binding signal [2]: 1.34 fold enrichment (6-mer frequency, TF over GST control); binding signal [3]: 1.37 fold enrichment (6-mer frequency, TF over GST control); binding signal [4]: 1.33 fold enrichment (6-mer frequency, TF over GST control); binding signal [5]: 1.37 fold enrichment (6-mer frequency, TF over GST control); binding signal [6]: 1.35 fold enrichment (6-mer frequency, TF over GST control); binding signal [7]: 1.23 fold enrichment (6-mer frequency, TF over GST control); binding signal [8]: 1.5 fold enrichment (6-mer frequency, TF over GST control); binding signal [9]: 1.44 fold enrichment (6-mer frequency, TF over GST control); binding signal [10]: 1.4 fold enrichment (6-mer frequency, TF over GST control); binding signal [11]: 1.41 fold enrichment (6-mer frequency, TF over GST control); binding signal [12]: 1.22 fold enrichment (6-mer frequency, TF over GST control); binding signal [13]: 1.32 fold enrichment (6-mer frequency, TF over GST control); binding signal [14]: 1.43 fold enrichment (6-mer frequency, TF over GST control); binding signal [15]: 1.23 fold enrichment (6-mer frequency, TF over GST control); binding signal [16]: 1.28 fold enrichment (6-mer frequency, TF over GST control); binding signal [17]: 1.55 fold enrichment (6-mer frequency, TF over GST control); binding signal [18]: 1.36 fold enrichment (6-mer frequency, TF over GST control); binding signal [19]: 1.39 fold enrichment (6-mer frequency, TF over GST control)
